Calls of active or inactive are those of the source. Rule for the calls: active = hit-call score of the fitted dose curve at least 0.9, where 1 is the maximum; inactive = score below 0.9.
How the values were obtained:
Conditions in all cases: mRNA level, 48 h; actives raise or lower the signal
[1] = read-out: Peroxisomal acyl-coenzyme A oxidase 1 (ACOX1) gene, ACOX1 (gene 51); assay: LTEA_HepaRG_ACOX1: Life Technologies and Expression Analysis (LTEA) Assay for Peroxisomal acyl-coenzyme A oxidase 1 (ACOX1) gene using HepaRG (AID 2283467)
In short: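 ACOX1 transcript levels were quantified by TaqMan qRT-PCR against three housekeeping genes after 48 h chemical exposure of differentiated human HepaRG cells. Exposure used eight half-log steps topping at 100 uM, 0.5% DMSO vehicle, in duplicate. Bidirectional curve fits were made relative to DMSO.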

[2] = read-out: Alkaline Phosphatase, Placental (ALPP) gene, ALPP (gene 250); assay: LTEA_HepaRG_ALPP: Life Technologies and Expression Analysis (LTEA) Assay for Alkaline Phosphatase, Placental (ALPP) gene using HepaRG (AID 2283468);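 for AC50: differentiated human HepaRG liver cells in serum-free induction medium; ALPP transcript by TaqMan qRT-PCR normalized to ACTB GAPDH and POLR2A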
In short: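 Using human liver HepaRG cells, chemicals are tested in duplicate over 48 h at half-log concentrations topping at 100 uM; phenobarbital 1 mM serves as induction control. ALPP mRNA change by qRT-PCR, bidirectional fit against vehicle.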

[3] = read-out: Bcl-2 (BAD) gene, BAD (gene 572); assay: LTEA_HepaRG_BAD: Life Technologies and Expression Analysis (LTEA) Assay for Bcl-2 (BAD) gene using HepaRG (AID 2283469)
In short: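 Read-out: qRT-PCR of BAD mRNA, normalized to three housekeeping genes. Human HepaRG cultures got 48 h chemical exposure in 0.5% DMSO, duplicate eight-point half-log series topping at 100 uM. Gain or loss of signal fitted versus DMSO vehicle.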

[4] = read-out: Bcl-2 (BAX) gene, BAX (gene 581); assay: LTEA_HepaRG_BAX: Life Technologies and Expression Analysis (LTEA) Assay for Bcl-2 (BAX) gene using HepaRG (AID 2283470)
In short: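 Human HepaRG cells treated in duplicate for 48 h across eight concentrations (max 100 uM, 0.5% DMSO); BAX expression measured by qRT-PCR.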

[5] = read-out: adenosine kinase (ADK) gene, ADK (gene 132); assay: LTEA_HepaRG_ADK: Life Technologies and Expression Analysis (LTEA) Assay for adenosine kinase (ADK) gene using HepaRG (AID 2283471)
In short: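 HepaRG (human liver), 48 h chemical exposure, 8-pt half-log series, top 100 uM, 0.5% DMSO vehicle. Readout: ADK mRNA by qRT-PCR vs housekeeping genes; bidirectional curve fit relative to DMSO baseline.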

[6] = read-out: Alpha-fetoprotein (AFP) gene, AFP (gene 174); assay: LTEA_HepaRG_AFP: Life Technologies and Expression Analysis (LTEA) Assay for Alpha-fetoprotein (AFP) gene using HepaRG (AID 2283472);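 for AC50: AFP transcript by TaqMan qRT-PCR normalized to ACTB GAPDH and POLR2A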
In short: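 Measures AFP mRNA change in HepaRG after 48 h chemical exposure (8 half-log concentrations, highest 100 uM, 0.5% DMSO). Fold change relative to DMSO, fitted in both directions.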

BCL2L11 (gene 10018) = assay: LTEA_HepaRG_BCL2L11: Life Technologies and Expression Analysis (LTEA) Assay for Bcl-2 (BCL2L11) gene using HepaRG (AID 2283473)
In short: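 Human hepatic HepaRG cultures are treated 48 h with test chemicals (maximum 100 uM, 0.5% DMSO vehicle). Expression of BCL2L11 is measured by qRT-PCR against ACTB, GAPDH and POLR2A, with activity in either direction scored relative to vehicle.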

[7] = read-out: Apolipoprotein A-V (APOA5) gene, APOA5 (gene 116519); assay: LTEA_HepaRG_APOA5: Life Technologies and Expression Analysis (LTEA) Assay for Apolipoprotein A-V (APOA5) gene using HepaRG (AID 2283474)
In short: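 Concentration-response of APOA5 expression in HepaRG: eight half-log doses to 100 uM, 48 h, qRT-PCR normalized to ACTB/GAPDH/POLR2A, bidirectional fitting with 0.5% DMSO as baseline.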

[8] = read-out: Apoptosis regulator Bcl-2 (Homo sapiens) (UniProt P10415); assay: LTEA_HepaRG_BCL2: Life Technologies and Expression Analysis (LTEA) Assay for Bcl-2 gene using HepaRG (AID 2283475);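 note: BCL2 transcript by TaqMan qRT-PCR normalised to ACTB GAPDH and POLR2A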
In short: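 Each chemical was tested in duplicate on HepaRG cultures held in serum-free induction medium for 48 h, highest concentration 100 uM with half-log dilutions. Transcript levels came from multiplexed qRT-PCR, normalised to housekeeping genes; activity was scored in either direction relative to DMSO.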

Sequence of Apoptosis regulator Bcl-2 (Homo sapiens) (P10415 whole entry, looked up): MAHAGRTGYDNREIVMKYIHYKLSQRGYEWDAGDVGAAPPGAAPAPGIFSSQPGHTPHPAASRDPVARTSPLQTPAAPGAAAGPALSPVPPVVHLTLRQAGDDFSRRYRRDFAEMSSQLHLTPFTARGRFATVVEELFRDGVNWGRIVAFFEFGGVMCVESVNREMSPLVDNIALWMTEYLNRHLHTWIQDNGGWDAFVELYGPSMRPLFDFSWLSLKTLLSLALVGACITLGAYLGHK

| Structure (SMILES) | outcome [1] | AC50 [2] | outcome [3] | outcome [4] | outcome [5] | outcome [6] | outcome (BCL2L11 (gene 10018)) | outcome [7] | outcome [8] | outcome [2] | AC50 [1] | AC50 [5] | AC50 (BCL2L11 (gene 10018)) | AC50 [7] | AC50 [8] | AC50 [6] | AC50 [4] |
| --- | --- | --- | --- | --- | --- | --- | --- | --- | --- | --- | --- | --- | --- | --- | --- | --- | --- |
| CCC(=O)Nc1ccc(Cl)c(Cl)c1 | inactive | 50 µM (active) | inactive | inactive | inactive | inactive | inactive | inactive | inactive | – | – | – | – | – | – | – | – |
| CCc1cnc(C2=NC(C)(C(C)C)C(=O)N2)c(C(=O)O)c1 (stereo unspecified) | inactive | – | inactive | inactive | inactive | inactive | inactive | inactive | inactive | inactive | – | – | – | – | – | – | – |
| S=C1NCCN1 | – | – | inactive | inactive | – | inactive | inactive | inactive | inactive | inactive | 0.232 µM (active) | 12.6 µM (active) | – | – | – | – | – |
| CC(=NC#N)N(C)Cc1ccc(Cl)nc1 | inactive | – | inactive | inactive | inactive | inactive | inactive | inactive | inactive | inactive | – | – | – | – | – | – | – |
| CCOP(=S)(OCC)Oc1cc(C)nc(C(C)C)n1 | inactive | – | inactive | inactive | inactive | inactive | inactive | inactive | inactive | inactive | – | – | – | – | – | – | – |
| COP(=O)(OC)SCn1c(=O)oc2cc(Cl)cnc21 | inactive | – | inactive | inactive | inactive | inactive | – | – | – | inactive | – | – | 50 µM (active) | 0.282 µM (active) | 50 µM (active) | – | – |
| CSC1=N[C@@](C)(c2ccccc2)C(=O)N1Nc1ccccc1 | – | 13.3 µM (active) | inactive | inactive | inactive | – | – | – | – | – | 27.3 µM (active) | – | 12.6 µM (active) | 33.8 µM (active) | 30.2 µM (active) | 35.2 µM (active) | – |
| CC(C)=CC1C(C(=O)OCN2C(=O)C3=C(CCCC3)C2=O)C1(C)C (stereo unspecified) | inactive | – | inactive | inactive | inactive | inactive | inactive | inactive | inactive | inactive | – | – | – | – | – | – | – |
| CC[C@H](C)[C@H]1O[C@]2(C=C[C@@H]1C)C[C@@H]1C[C@@H](C/C=C(\C)[C@@H](O[C@H]3C[C@H](OC)[C@@H](O[C@H]4C[C@H](OC)[C@@H](NC)[C@H](C)O4)[C@H](C)O3)[C@@H](C)/C=C/C=C3\CO[C@@H]4[C@H](O)C(C)=C[C@@H](C(=O)O1)[C@]34O)O2 | – | 11.9 µM (active) | inactive | – | – | – | – | inactive | inactive | – | 13 µM (active) | 50 µM (active) | 12.5 µM (active) | – | – | 87.7 µM (active) | 50 µM (active) |
| CCOP(=S)(OCC)Oc1ccc([N+](=O)[O-])cc1 | inactive | – | inactive | inactive | inactive | – | inactive | inactive | inactive | inactive | – | – | – | – | – | 2.4 µM (active) | – |
| CCOC(=O)CC(SP(=O)(OC)OC)C(=O)OCC (stereo unspecified) | inactive | – | inactive | inactive | inactive | inactive | inactive | inactive | inactive | inactive | – | – | – | – | – | – | – |
| CC1(C(=O)Nc2ccc(O)c(Cl)c2Cl)CCCCC1 | inactive | – | inactive | inactive | inactive | inactive | inactive | inactive | inactive | inactive | – | – | – | – | – | – | – |
| COP(=O)(OC)C(O)C(Cl)(Cl)Cl (stereo unspecified) | inactive | 0.0572 µM (active) | inactive | inactive | inactive | inactive | inactive | inactive | inactive | – | – | – | – | – | – | – | – |
| CCCOCC(=Nc1ccc(Cl)cc1C(F)(F)F)n1ccnc1 | – | 15.8 µM (active) | inactive | – | – | – | inactive | inactive | inactive | – | 72.2 µM (active) | 78.5 µM (active) | – | – | – | 15.8 µM (active) | 21.7 µM (active) |
| CCCCOC(=O)c1ccccc1C(=O)O | inactive | – | inactive | inactive | inactive | inactive | inactive | inactive | inactive | inactive | – | – | – | – | – | – | – |
| CN(C)NC(=O)CCC(=O)O | inactive | – | inactive | inactive | inactive | inactive | inactive | inactive | inactive | inactive | – | – | – | – | – | – | – |
| O=C(O)c1cc(Oc2ccc(C(F)(F)F)cc2Cl)ccc1[N+](=O)[O-] | – | – | inactive | inactive | inactive | inactive | inactive | inactive | inactive | inactive | 28.4 µM (active) | – | – | – | – | – | – |
| O=c1ccc(=O)[nH][nH]1 | inactive | – | inactive | inactive | inactive | inactive | inactive | inactive | inactive | inactive | – | – | – | – | – | – | – |
| CC(Oc1cccc(Cl)c1)C(=O)O (stereo unspecified) | inactive | – | inactive | inactive | inactive | inactive | inactive | inactive | inactive | inactive | – | – | – | – | – | – | – |
